Compounds without any hit were thinned out: in the full panel of roughly 83,000, 20% have a hit.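 The endpoint reported here, percent growth, reads 100 for growth as untreated, 0 for no net growth and -100 for all cells dead.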 Calls of active or inactive are those of the source. How the source made its calls: active means growth percent below 10; inactive means the rest.
How the values were obtained:
Assay in all cases: NCI-60 one-dose screen, 48 h (100 = growth as untreated, 0 = no growth, -100 = all killed)
Conditions in all cases: 10 µM unless noted
NCI-H23 lung = tested on: NCI-H23 lung
NCI-H226 lung = tested on: NCI-H226 lung
NCI-H322M lung = tested on: NCI-H322M lung
HOP-62 NSCLC = tested on: HOP-62 NSCLC
NCI-H460 lung = tested on: NCI-H460 lung
HOP-92 NSCLC = tested on: HOP-92 NSCLC
NCI-H522 lung = tested on: NCI-H522 lung
A549/ATCC NSCLC = tested on: A549/ATCC NSCLC
786-0 renal = tested on: 786-0 renal
COLO 205 colon = tested on: COLO 205 colon

Measured: growth

COc1ccc(C(=O)c2cc(OC)c(OC)c(OC)c2)cc1OC(=O)C(Cl)(Cl)Cl
active: NCI-H460 lung 5.08% | NCI-H522 lung -13.3%
inactive: NCI-H23 lung 26.9% | NCI-H226 lung 95.4% | NCI-H322M lung 38.4% | HOP-62 NSCLC 17.3% | HOP-92 NSCLC 50.3% | A549/ATCC NSCLC 19% | 786-0 renal 20.9% | COLO 205 colon 13%

N#Cc1c(-c2ccc(F)cc2)nc(N=Nc2c(O)[nH]c3ccc(Cl)cc23)nc1N1CCOCC1
active: HOP-92 NSCLC -9.97%
inactive: NCI-H23 lung 37.4% | NCI-H226 lung 10.5% | NCI-H322M lung 46.9% | HOP-62 NSCLC 11.6% | NCI-H460 lung 51.8% | NCI-H522 lung 53.4% | A549/ATCC NSCLC 23.8% | 786-0 renal 17% | COLO 205 colon 65.5%

Sc1cccc2cccnc12
inactive: NCI-H23 lung 55.4% | NCI-H226 lung 55.7% | NCI-H322M lung 36.3% | HOP-62 NSCLC 36.7% | HOP-92 NSCLC 95.6% | A549/ATCC NSCLC 19.1% | 786-0 renal 31.5% | COLO 205 colon 24.4%
active: NCI-H460 lung 6.81% | NCI-H522 lung -12.6%

COc1cc2nc3c(=O)n(CCN(C)C)cnn3c(=O)c2cc1OC
inactive: NCI-H23 lung 95.9% | NCI-H226 lung 103% | NCI-H322M lung 95.2% | HOP-62 NSCLC 101% | NCI-H460 lung 105% | HOP-92 NSCLC 100% | NCI-H522 lung 89% | A549/ATCC NSCLC 105% | 786-0 renal 105% | COLO 205 colon 102%

COC(=O)/C=C1\SC(=Nc2cccc(OC)c2)N(CCc2c[nH]c3ccccc23)C1=O
inactive: NCI-H23 lung 67.9% | NCI-H226 lung 98.2% | NCI-H322M lung 76.8% | HOP-62 NSCLC 53% | NCI-H460 lung 80.7% | HOP-92 NSCLC 46.6% | NCI-H522 lung 28.4% | A549/ATCC NSCLC 61.4% | 786-0 renal 76.7% | COLO 205 colon 75.8%

Nc1cc(N)c(S(=O)(=O)O)cc1N=Nc1cc([N+](=O)[O-])ccc1O
inactive: NCI-H23 lung 94.5% | NCI-H226 lung 101% | NCI-H322M lung 94.9% | HOP-62 NSCLC 90.6% | NCI-H460 lung 104% | HOP-92 NSCLC 89.4% | NCI-H522 lung 88.3% | A549/ATCC NSCLC 95.7% | 786-0 renal 110% | COLO 205 colon 108%

Cc1cc(C)c2nc(Nc3nc(C)c(C)c(=O)[nH]3)nc(C)c2c1
active: NCI-H226 lung -4.16% | NCI-H460 lung 8.55% | HOP-92 NSCLC 7.24% | NCI-H522 lung 7.15% | A549/ATCC NSCLC -32.4% | 786-0 renal 6.33% | COLO 205 colon 1.63%
inactive: NCI-H23 lung 18.4% | NCI-H322M lung 23.8% | HOP-62 NSCLC 12.2%

O=C1c2ccccc2C(=O)c2c1oc1c2c(=O)[nH]c2ccc(Cl)cc21
inactive: NCI-H23 lung 21.2% | NCI-H322M lung 14% | COLO 205 colon 85.7%
active: NCI-H226 lung -28.8% | HOP-62 NSCLC -38.7% | NCI-H460 lung -69.7% | HOP-92 NSCLC -37.2% | NCI-H522 lung -16.8% | A549/ATCC NSCLC -0.0514% | 786-0 renal 2.5%

O=C(/C(=C/c1ccc([N+](=O)[O-])cc1)SCc1ccccc1)c1ccc(Cl)cc1
inactive: NCI-H23 lung 70.9% | NCI-H226 lung 68.4% | NCI-H322M lung 105% | HOP-62 NSCLC 80.3% | NCI-H460 lung 87.4% | HOP-92 NSCLC 71.1% | NCI-H522 lung 41.4% | A549/ATCC NSCLC 82.7% | 786-0 renal 86.9% | COLO 205 colon 70.3%

O=C1c2ccccc2C(=O)c2c1oc1c2c(=O)[nH]c2ccccc21
inactive: NCI-H23 lung 66% | NCI-H226 lung 78.5% | NCI-H322M lung 89.3% | HOP-62 NSCLC 119% | NCI-H460 lung 68.3% | HOP-92 NSCLC 71.4% | NCI-H522 lung 54.8% | A549/ATCC NSCLC 97.2% | 786-0 renal 102% | COLO 205 colon 109%

O=c1[nH]nc(-c2ccccc2)c2sc(NC(=S)Nc3ccc(Cl)cc3)nc12
inactive: NCI-H23 lung 86% | NCI-H226 lung 89.3% | NCI-H322M lung 100% | HOP-62 NSCLC 79.4% | NCI-H460 lung 97.6% | HOP-92 NSCLC 97.2% | NCI-H522 lung 68.6% | A549/ATCC NSCLC 90.7% | 786-0 renal 92.5% | COLO 205 colon 101%

COc1cc2cc(c1Cl)N(C)C(=O)C[C@H](OC(=O)[C@H](C)N(C)C(=O)CCS)C[C@]1(C)O[C@H]1[C@H](C)[C@@H]1C[C@@](O)(NC(=O)O1)[C@H](OC)/C=C/C=C(\C)C2
active: NCI-H460 lung 7.39% | HOP-92 NSCLC 4.28% | NCI-H522 lung -31.2% | COLO 205 colon -65.7%
inactive: NCI-H23 lung 23.2% | NCI-H226 lung 69.5% | NCI-H322M lung 42.8% | HOP-62 NSCLC 18.3% | A549/ATCC NSCLC 16.3% | 786-0 renal 13.8%

COc1ccc(-c2cc(C(=O)N3N=C(c4ccc(N)cc4)CC3c3ccc(OC)cc3)c3cc(OC)ccc3n2)cc1 (stereo not given)
inactive: NCI-H23 lung 48.6% | NCI-H226 lung 94.9% | NCI-H322M lung 93.3% | HOP-62 NSCLC 60.1% | NCI-H460 lung 85.4% | HOP-92 NSCLC 56% | NCI-H522 lung 29.5% | A549/ATCC NSCLC 76.6% | 786-0 renal 18.9% | COLO 205 colon 96.3%

COc1cc(NC(=O)Nc2cnc(Nc3ccc(N4CCOCC4)cc3)nc2Oc2ccc(F)cc2)cc(OC)c1
inactive: NCI-H23 lung 81.2% | NCI-H226 lung 88% | NCI-H322M lung 97.2% | HOP-62 NSCLC 89.5% | NCI-H460 lung 54.1% | HOP-92 NSCLC 78.6% | NCI-H522 lung 92.5% | A549/ATCC NSCLC 55.6% | 786-0 renal 38.8% | COLO 205 colon 111%

CSc1nc(-c2cccs2)c2c(N)[nH]nc2n1
inactive: NCI-H23 lung 93.1% | NCI-H226 lung 104% | NCI-H322M lung 92.8% | HOP-62 NSCLC 87.9% | NCI-H460 lung 113% | HOP-92 NSCLC 110% | NCI-H522 lung 83.3% | A549/ATCC NSCLC 98.5% | 786-0 renal 91.4% | COLO 205 colon 112%

COc1ccc(-n2cc(-c3ccc(Cl)c(Cl)c3)[nH]c2=O)cc1OC
inactive: NCI-H23 lung 94.8% | NCI-H226 lung 97.5% | NCI-H322M lung 75.9% | HOP-62 NSCLC 97.3% | NCI-H460 lung 107% | HOP-92 NSCLC 75% | NCI-H522 lung 85.2% | A549/ATCC NSCLC 89.6% | 786-0 renal 59.5% | COLO 205 colon 109%

COc1ccc2[nH]c3nc4cnccc4cc3c2c1
inactive: NCI-H23 lung 95.2% | NCI-H226 lung 111% | NCI-H322M lung 105% | HOP-62 NSCLC 96.3% | NCI-H460 lung 103% | HOP-92 NSCLC 139% | NCI-H522 lung 87.3% | A549/ATCC NSCLC 99.6% | 786-0 renal 104% | COLO 205 colon 111%

C[C@H]1[C@H](C)CC[C@]2(C(=O)OCCCC[P+](c3ccccc3)(c3ccccc3)c3ccccc3)CC[C@]3(C)C(=CC[C@@H]4[C@@]5(C)CC[C@H](OC(=O)C(Cl)Cl)C(C)(C)[C@@H]5CC[C@]43C)[C@H]12
active: NCI-H23 lung -48.3% | NCI-H226 lung -78.8% | NCI-H322M lung -10.6% | HOP-62 NSCLC -65% | NCI-H460 lung -83.8% | HOP-92 NSCLC -70.1% | NCI-H522 lung -55% | A549/ATCC NSCLC -41.9% | 786-0 renal -83.5% | COLO 205 colon -84.9%

COc1cc(/C=N/Nc2nc(-c3ccc(F)cc3)c(C#N)c(N3CCOCC3)n2)ccc1O
inactive: NCI-H23 lung 108% | NCI-H226 lung 97.8% | NCI-H322M lung 97.4% | HOP-62 NSCLC 104% | NCI-H460 lung 102% | HOP-92 NSCLC 80% | NCI-H522 lung 99.3% | A549/ATCC NSCLC 89.6% | 786-0 renal 82% | COLO 205 colon 101%

CCOC(=O)c1c(C(F)(F)F)n([O-])c2ccc(Cl)cc2[n+]1=O
inactive: NCI-H23 lung 14.8%
active: NCI-H226 lung 3.03% | NCI-H322M lung 6.75% | HOP-62 NSCLC -65.6% | NCI-H460 lung -78.5% | HOP-92 NSCLC -78.2% | NCI-H522 lung -59.4% | A549/ATCC NSCLC -39.6% | 786-0 renal -73.8% | COLO 205 colon -59.2%

COCCOC(=O)COc1ccc(OC)cc1
inactive: NCI-H23 lung 105% | NCI-H226 lung 97.3% | NCI-H322M lung 94.9% | HOP-62 NSCLC 111% | NCI-H460 lung 108% | HOP-92 NSCLC 98.3% | NCI-H522 lung 115% | A549/ATCC NSCLC 99.2% | 786-0 renal 109% | COLO 205 colon 115%

Cc1nccc2c3ccc(OCc4cn(-c5ccccc5)nn4)cc3n(CCCc3ccccc3)c12
inactive: NCI-H23 lung 80.8% | NCI-H226 lung 85.7% | NCI-H322M lung 75.6% | HOP-62 NSCLC 78.2% | NCI-H460 lung 59.2% | HOP-92 NSCLC 57.3% | NCI-H522 lung 57.5% | A549/ATCC NSCLC 52.2% | 786-0 renal 80% | COLO 205 colon 50.7%

Cc1ccc(CS/C(=C\c2ccc([N+](=O)[O-])cc2)C(=O)c2ccc(F)cc2)cc1
inactive: NCI-H23 lung 57.2% | NCI-H226 lung 67% | NCI-H322M lung 103% | HOP-62 NSCLC 83.4% | NCI-H460 lung 82.3% | HOP-92 NSCLC 96.2% | A549/ATCC NSCLC 85% | 786-0 renal 76.9% | COLO 205 colon 54.2%
active: NCI-H522 lung -5.69%

CCCS(=O)(=O)Nc1ccc(F)c(C(=O)c2c[nH]c3ncc(-c4ccc(OCCCC5CCCCN5)nc4)cc23)c1F (stereo not given)
active: HOP-92 NSCLC 4.71% | COLO 205 colon 2.52%
inactive: NCI-H23 lung 80.7% | NCI-H226 lung 69.9% | NCI-H322M lung 97.8% | HOP-62 NSCLC 65.5% | NCI-H460 lung 79.9% | NCI-H522 lung 59.5% | A549/ATCC NSCLC 83.5% | 786-0 renal 78.7%

NCCCn1c2c(c3cc(-c4ccn[nH]4)ccc3c1=O)C(=O)c1ccccc1-2
inactive: NCI-H23 lung 57.6% | NCI-H226 lung 56.9% | NCI-H322M lung 67.8% | HOP-62 NSCLC 42.4% | NCI-H460 lung 11.8% | HOP-92 NSCLC 79.2% | NCI-H522 lung 30.6% | A549/ATCC NSCLC 28.4% | 786-0 renal 41% | COLO 205 colon 43.8%

COc1ccc(/C(=N\O)c2cc(C)c(OC)c(C)c2)cc1O
inactive: NCI-H23 lung 45.9% | NCI-H226 lung 60.6% | NCI-H322M lung 48.3% | HOP-62 NSCLC 39.8% | HOP-92 NSCLC 54.1% | A549/ATCC NSCLC 22.2% | 786-0 renal 35.3%
active: NCI-H460 lung 9.22% | NCI-H522 lung -11.4% | COLO 205 colon -38%

— PubChem BioAssay (NCI)
